# Source: PubChem BioAssay
# A selection: hits, their analogues and other compounds. The true share with any hit is near 3.1%.
# Rin1 Abl inh: inhibitors of human Rin1-Abl protein interaction. P00519+Q13671. TR-FRET Rin1/Abl binding, biochemical. inhibition, % at 7.35 µM. hit rate 0.4% among 360,000; in the data active = inhibition above about 5%, passing the limit was not always enough
# Target sequence (P00519 whole entry, looked up): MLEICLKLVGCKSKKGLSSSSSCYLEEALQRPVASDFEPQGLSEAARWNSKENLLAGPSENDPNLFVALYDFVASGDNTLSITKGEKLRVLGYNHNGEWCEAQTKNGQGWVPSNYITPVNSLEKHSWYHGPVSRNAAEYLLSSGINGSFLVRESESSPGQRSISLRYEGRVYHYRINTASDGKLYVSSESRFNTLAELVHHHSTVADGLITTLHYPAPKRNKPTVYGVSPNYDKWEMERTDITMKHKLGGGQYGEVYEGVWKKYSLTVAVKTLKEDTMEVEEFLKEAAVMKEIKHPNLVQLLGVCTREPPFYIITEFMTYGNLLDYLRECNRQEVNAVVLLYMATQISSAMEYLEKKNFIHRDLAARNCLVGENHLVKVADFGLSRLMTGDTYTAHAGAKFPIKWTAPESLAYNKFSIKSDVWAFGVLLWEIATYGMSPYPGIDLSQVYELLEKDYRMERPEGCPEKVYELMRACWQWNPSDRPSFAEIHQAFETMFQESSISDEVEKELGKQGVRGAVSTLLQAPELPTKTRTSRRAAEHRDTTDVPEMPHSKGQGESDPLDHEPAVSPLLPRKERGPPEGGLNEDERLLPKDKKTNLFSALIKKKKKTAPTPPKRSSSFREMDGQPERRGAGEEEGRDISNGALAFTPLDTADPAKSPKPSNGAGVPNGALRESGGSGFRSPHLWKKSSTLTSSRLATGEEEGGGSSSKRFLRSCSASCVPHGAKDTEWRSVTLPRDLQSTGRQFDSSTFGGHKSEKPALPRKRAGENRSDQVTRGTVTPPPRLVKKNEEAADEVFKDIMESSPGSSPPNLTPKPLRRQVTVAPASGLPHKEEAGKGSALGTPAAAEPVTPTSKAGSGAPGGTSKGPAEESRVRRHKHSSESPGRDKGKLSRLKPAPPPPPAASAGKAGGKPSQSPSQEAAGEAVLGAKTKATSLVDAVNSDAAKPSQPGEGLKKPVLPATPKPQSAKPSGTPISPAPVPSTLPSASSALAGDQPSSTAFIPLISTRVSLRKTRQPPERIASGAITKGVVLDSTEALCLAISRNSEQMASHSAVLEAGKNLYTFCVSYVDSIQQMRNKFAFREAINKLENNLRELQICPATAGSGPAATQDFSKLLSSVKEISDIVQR
# Target sequence (Q13671 whole entry, looked up): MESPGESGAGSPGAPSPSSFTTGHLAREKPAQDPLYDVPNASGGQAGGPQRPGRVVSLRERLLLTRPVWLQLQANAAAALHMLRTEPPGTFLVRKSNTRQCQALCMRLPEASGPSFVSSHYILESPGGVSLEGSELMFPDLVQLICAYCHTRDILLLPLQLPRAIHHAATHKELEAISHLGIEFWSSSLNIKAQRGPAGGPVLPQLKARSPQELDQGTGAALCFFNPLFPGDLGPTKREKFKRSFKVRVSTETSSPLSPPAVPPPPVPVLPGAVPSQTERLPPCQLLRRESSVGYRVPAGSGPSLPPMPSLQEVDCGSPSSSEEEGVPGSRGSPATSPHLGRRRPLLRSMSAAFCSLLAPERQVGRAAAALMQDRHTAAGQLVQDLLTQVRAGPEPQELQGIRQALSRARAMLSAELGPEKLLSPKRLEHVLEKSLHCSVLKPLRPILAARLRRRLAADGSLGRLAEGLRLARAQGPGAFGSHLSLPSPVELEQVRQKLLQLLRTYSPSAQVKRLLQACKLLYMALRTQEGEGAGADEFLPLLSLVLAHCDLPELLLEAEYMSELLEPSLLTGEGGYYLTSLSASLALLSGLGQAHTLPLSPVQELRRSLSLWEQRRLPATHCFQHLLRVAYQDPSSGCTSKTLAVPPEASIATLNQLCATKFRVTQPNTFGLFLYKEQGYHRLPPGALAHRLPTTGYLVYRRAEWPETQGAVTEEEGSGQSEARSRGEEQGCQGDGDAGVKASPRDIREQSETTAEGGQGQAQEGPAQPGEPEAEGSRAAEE
# LEDGF integ inh: blocks HIV-1 LEDGF/p75-dependent DNA integration; TR-FRET IN-LEDGF/p75 DNA integration, Eu/Cy5; inhibition, % at 3.7 µM; hit rate 0.64% among 370,000; AID 743269;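 active = inhibition above the screen-wide mean plus 3 SD, cut at about 13% in these data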;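 note: signal is the Cy5 over europium emission ratio at 671 and 618 nm; 0% = plate median of compound wells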
# UHRF1 MBD2 ctr: human UHRF1 methylated DNA binding inhibitors; Q96T88; inhibition, % at 4.4 µM; UHRF1 binding to methylated oligo, TR-FRET; hit rate 0.75% among 370,000; AID 687016; in the data active = inhibition above about 21%;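 note: UHRF1 SRA domain binding a hemimethylated CpG hairpin DNA probe; 0% = median of test compound wells and 100% = reference inhibitor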
# MBD2 DNA inh: inhibitors of human MBD2 binding to methylated oligonucleotide; TR-FRET; Q9UBB5; inhibition, % at 4.4 µM; hit rate 0.31% among 370,000; in the data active = inhibition above about 13%
# KLK7 zymogen act: activators of human kallikrein-7 zymogen | P49862 | purified proKLK7, EDANS-DABCYL substrate fluorescence; 100% is mature enzyme control, 0% vehicle | activation, % at 7 µM | hit rate 0.9% among 370,000;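 active = activation above the mean of all tested compounds plus 3 SD, computed per campaign excluding outliers beyond control limits, cut at about 13% in these data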
# Neddyl block: inhibitors of human cullin neddylation; P61081+Q13564; TR-FRET cullin neddylation, biochemical; calls only at 25 µM; hit rate 0.58% among 360,000; AID 651699; in the data active = inhibition above about 36%
# IN multimer act: counter-screen for LEDGF/p75 integration inhibitors: HIV-1 integrase multimerization activators. shares compounds with LEDGF integ inh. TR-FRET HIV-1 integrase multimerization, biochemical. activation, % at 7.7 µM. hit rate 17% among 2,000; in the data active = activation above about 8.9%
# TRFRET interf: counter-screen for LEDGF/p75 integration inhibitors: TR-FRET optical interference | 2,000 tested, under 10 active | TR-FRET optical interference counterscreen, HIV-1 IN multimerization | inhibition, % at 7.7 µM | shares compounds with LEDGF integ inh;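 active = inhibition above the mean over all tested compounds plus 3 SD, which no compound reached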;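 note: 0% = integrase with antibodies and DMSO and 100% = antibodies without integrase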
# LEDGF integ conf: confirmation of HIV-1 LEDGF/p75-dependent integration inhibitors; inhibition, % at 3.7 µM; TR-FRET LEDGF/p75-dependent HIV-1 integration, biochemical; hit rate 36% among 2,000; AID 1053136; shares compounds with LEDGF integ inh; in the data active = inhibition above about 14%
# * hit, by the source's call; i = inactive; . = not tested or not shown.
SMILES,Rin1 Abl inh,LEDGF integ inh,UHRF1 MBD2 ctr,MBD2 DNA inh,KLK7 zymogen act,Neddyl block,IN multimer act,TRFRET interf,LEDGF integ conf
O=C(CCn1c(=O)oc2ccc(Cl)cc21)NCCCN1CCOCC1,1.0,3.6,0.4,1.5,0.2,i,.,.,.
COc1cc(N)c2ncccc2c1Cl,1.5,43.8*,5.2,-19.4,2.3,i,-0.6,3.2,6.2
O=C1C2C3C=CC(C3)C2C(=O)N1c1ccccc1OS(=O)(=O)c1ccccc1 (configuration not stated),-1.1,21.4*,13.5,2.0,-0.2,i,-0.3,1.0,-2.5
Cc1ccc(S(=O)(=O)NN2C(=O)c3ccccc3NC2c2cccc(O)c2)cc1 (configuration not stated),-0.6,-3.2,-0.2,-0.5,5.0,i,.,.,.
COc1cc(C2Nc3ccccc3C(=O)N2NS(C)(=O)=O)c([N+](=O)[O-])cc1OC (configuration not stated),4.2,1.3,-7.0,2.7,5.6,i,.,.,.
CCOC(=O)C1CCCN(C(=O)c2cccc3ccccc23)C1 (configuration not stated),-0.6,0.6,0.9,-1.3,0.6,i,.,.,.
COc1ccc(C(=O)C(C)OC(=O)C2CC3CCCC(C2)C3=O)cc1 (configuration not stated),0.0,-1.3,-1.6,-3.7,0.2,i,.,.,.
COc1ccc2cc3cc(C(=O)NCCC(C)C)oc3nc2c1,-0.1,-2.2,-3.0,0.9,-15.2,.,.,.,.
O=C(/C=C/c1ccc(Cl)c(Cl)c1)NC1=NCCS1,0.0,28.5*,4.6,8.9,-0.4,i,0.7,-3.4,6.3
Cc1cc(/C=C2\SC(=S)NC2=O)c(C)n1C,-4.0,38.3*,23.2*,6.4,-0.1,i,13.7*,-48.8,11.6
C=CCNC(=S)N1N=C(c2ccco2)CC1c1ccco1 (configuration not stated),1.2,17.3*,-2.8,-3.2,0.5,i,1.5,-7.5,6.8
O=C(CSc1nnc(Cc2cccs2)n1C1CCCCC1)N1CCCc2ccccc21,-2.5,13.5*,-2.3,-3.6,0.8,i,0.6,-3.0,3.3
Cc1ccc(NC(=O)COC(=O)c2ccc([N+](=O)[O-])s2)c(C)c1,-0.2,-0.8,-0.9,4.0,-0.3,i,.,.,.
Cc1oc2cc(OCC(=O)O)ccc2c(=O)c1Oc1ccccc1,2.3,6.7,-0.1,-0.5,-1.3,i,.,.,.
C[C@@H]1CN([C@@H](C)CO)C(=O)c2ccccc2-c2ccccc2CO[C@@H]1CN(C)Cc1ccc(Cl)c(Cl)c1,.,-1.1,-2.0,3.0,-0.7,.,.,.,.
Nc1ccc(Br)c2cccnc12,1.8,54.1*,4.1,-15.4,-0.8,i,1.2,-4.4,52.9*
COc1ccccc1N1C(=O)c2ccccc2NC1c1ccncc1 (configuration not stated),-1.3,0.3,3.0,4.3,6.0,.,.,.,.
Cc1ccc2c(c1C)-c1c(ccc(C)c1C)C(=O)C2=O,5.8,14.1*,-2.0,-6.4,-2.5,i,3.6,-12.5,68.8*
Cc1cc(-c2nnc(SCC(=O)Nc3cccc(Cl)c3)n2N)n[nH]1,-1.7,2.9,-1.6,-5.7,-0.2,i,.,.,.
Cc1cc(C)cc(NC(=O)c2ccc([N+](=O)[O-])o2)c1,3.5,3.1,-2.4,-5.0,-0.2,i,.,.,.
Cc1ccc(Cc2c(-c3ccc(Br)cc3)nc3ccc(Cl)cn23)cc1,-1.0,14.2*,-1.4,-2.6,-1.0,i,-0.2,1.2,0.4
CCCN1CC(=O)N2[C@H](C[C@@]3(n4ccc5ccccc54)c4ccccc4N(S(=O)(=O)c4ccccc4)[C@@H]23)C1=O,.,2.7,0.8,-3.8,0.1,.,.,.,.
O=C(CCN1CCCCC1)NCNC(=O)CCN1CCCCC1,-4.5,2.6,2.9,1.4,-0.1,i,.,.,.
Cc1cnc(C)c(N(C)NC(=S)Nc2ccccc2)n1,-1.0,16.5*,0.6,2.8,0.3,i,0.5,-1.9,-6.8
Cc1cc(-c2n[nH]c(=S)n2/N=C/c2cccs2)n[nH]1,-2.5,37.6*,-0.9,3.4,0.4,i,1.6,-8.0,0.6
CC1=NN(c2ccc(C)c(C)c2)C(=O)C1C(c1cccc(O)c1)C1C(=O)N(c2ccc(C)c(C)c2)N=C1C (configuration not stated),2.1,41.8*,6.9,9.4,0.5,i,-1.0,3.5,-0.1
NCCCCCNC(=O)/C=N\O,3.1,34.4*,1.2,5.7,-0.6,i,-0.8,4.0,-7.8
O=C1C(Nc2ccc(O)cc2)=C/C(=N/S(=O)(=O)c2cccs2)c2ccccc21,-7.3,55.5*,2.8,-10.7,0.9,i,7.1,-25.6,70.1*
